# Data reported in PubChem BioAssay.
# Where “and” joins values, the source holds several entries; their conditions need not be identical. Identical values can stand only once. Calls of active or inactive are those of the source. Cut-off read from the data, not from the text of the source, unless noted: active = inhibition above about 80%; inactive = the rest.
# Tests used:
# [1] = growth inhibition, single agent or in combination, cell-based, chromothripsis tumors, cisplatin or BGB combos (AID 1671449); conditions: LFS_MB_P medulloblastoma cells;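 note: cells exposed for 96 hours; 0% = vehicle DMSO and 100% = killing by high DMSO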
# [2] = growth inhibition, single agent and combos, cell-based, chromothripsis tumors, cisplatin or BGB combos (AID 1671450); conditions: HDN33 neuroblastoma cells, stronger effect = higher value;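 note: cells exposed to compound for four days; 0% = vehicle DMSO and 100% = cell killing by high DMSO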
# [3] = growth inhibition, single agents and combos, ICB984, cell-based, cisplatin or BGB combos, synergistic combos for chromothripsis tumors (AID 1671451; call rule not given here;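 note: cells exposed for 96 hours before readout; 0% = vehicle DMSO and 100% = killing by high DMSO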); conditions: ICB984 medulloblastoma cells, drug combinations, stronger effect = higher value
# [4] = growth inhibition, single agents and combos, LFS_MB_1R, cell-based, cisplatin or BGB combos, synergistic combos for chromothripsis tumors (AID 1671452); conditions: LFS_MB_1R medulloblastoma cells, stronger effect = higher value;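 note: cells exposed for 96 hours before readout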
# [5] = growth inhibition, single agents and combos, HTB85, cell-based, BGB or cisplatin IC20 combos, synergistic combos for chromothripsis tumors (AID 1671453); conditions: HTB85 osteosarcoma cells, drug combinations, stronger effect = higher value;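 note: cells exposed for 96 hours before readout; 0% = vehicle DMSO and 100% = high DMSO killing control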
# [6] = growth inhibition, single agents and combos, CRL2098, cell-based, BGB or cisplatin IC20 combos, synergistic combos for chromothripsis tumors (AID 1671454); conditions: CRL2098 osteosarcoma cells, drug combinations, stronger effect = higher value;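 note: cells exposed for 96 h before readout; 0% = vehicle DMSO and 100% = killing by high DMSO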
# [7] = growth inhibition, single agents and combos, HD-MB03, cell-based, BGB or cisplatin IC20 combos, synergistic combos for chromothripsis tumors (AID 1671455; in the data active = inhibition above about 83%;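 note: 0% = vehicle DMSO and 100% = high DMSO as cytotoxic control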); conditions: HD-MB03 medulloblastoma cells, stronger effect = higher value
# [8] = growth inhibition, single agents and combos, UWB1.289, cell-based, BGB or cisplatin combos, synergistic combos for chromothripsis tumors (AID 1671456); conditions: UWB1.289 ovarian carcinoma cells, stronger effect = higher value;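 note: cells exposed to compound for four days; 0% = vehicle DMSO and 100% = killing by high DMSO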
# [9] = growth inhibition, single agents and combos, LFS_MB_2R, cell-based, cisplatin combos, synergistic combos for chromothripsis tumors (AID 1671457); conditions: LFS_MB_2R medulloblastoma cells, stronger effect = higher value;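 note: cells exposed to compound for four days before readout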
# [10] = growth inhibition, MDA-MB-436, cell-based, BGB or cisplatin combos, synergistic combos for chromothripsis tumors (AID 1671458; call rule not given here;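 note: cells exposed for 96 hours; 0% = vehicle DMSO and 100% = killing by high DMSO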); conditions: MDA-MB-436 breast carcinoma growth inhibition, drug combinations, stronger effect = higher value
# [11] = UWB1.289_BRCA1 ovarian cancer growth, cell-based, BGB or cisplatin combinations (AID 1671459); conditions: UWB1.289 BRCA1 ovarian carcinoma, drug combinations, stronger effect = higher value
# [12] = drug combination toxicity in non-malignant astrocytes – cell-based, BGB or cisplatin IC20 combos, cytotoxicity control for chromothriptic childhood tumor combination screen (AID 1671460); conditions: Human astrocytes, viability inhibition, drug combinations, at 0.5 µM, stronger effect = higher value;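 note: cells exposed to compounds for 96 hours before viability readout; 0% = vehicle and 100% = killing control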
# [13] = BT084 cell growth, single and combined drugs, ICGC_MB145, cisplatin and BGB IC40 combos (AID 1671461); conditions: BT084 medulloblastoma cells, drug combinations, stronger effect = higher value;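 note: cells exposed to drugs for 96 hours; 0% = vehicle DMSO and 100% = high DMSO full killing control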
# [14] = RCMB18 cell growth, single agent and combined, cisplatin and BGB IC40 combos (AID 1671462); conditions: RCMB18 medulloblastoma cells, stronger effect = higher value;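 note: cells exposed to compound for four days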
# [15] = CRL1545 cell growth, single agent and combined, cisplatin and BGB IC20 combos (AID 1671464); conditions: CRL1545 osteosarcoma cells, stronger effect = higher value;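 note: cells exposed to compound for 96 hours before readout; 0% = vehicle DMSO and 100% = high DMSO killing control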
# [16] = measured here: combination with BGB IC40, at 0.05 µM
# [17] = measured here: with BGB IC20 combination, at 0.5 µM
# [18] = measured here: with cisplatin IC20 combination, at 0.5 µM
# [19] = measured here: combination with cisplatin, at 0.5 µM
# [20] = measured here: combination with cisplatin, at 5 µM
compound,measurement,setting,value
CCCCNNC(=O)c1ccc(Br)cc1,inhibition,"[1]; at 0.5 µM, stronger effect = higher value",-28.6% (inactive) and -13.6% (inactive)
same,inhibition,"[1]; measured here: combination with BGB IC20, at 0.005 µM",-3.01% and -23.3%
same,inhibition,"[1]; measured here: combination with BGB IC40, at 0.005 µM",-22.6% and -43.3%
same,inhibition,[1]; [16],-0.924% and -28%
same,inhibition,"[1]; measured here: combination with cisplatin, at 0.5 µM, stronger effect = higher value",-32% and -11.5%
same,inhibition,"[1]; measured here: combination with cisplatin, at 5 µM, stronger effect = higher value",-36.2% and 31.8%
same,inhibition,"[2]; BGB combo, at 5 µM",-6.55% and 1.44%
same,inhibition,[2]; at 0.5 µM,0.02% (inactive) and -19.7% (inactive)
same,inhibition,"[2]; cisplatin combo, at 5 µM",13.1% and 50.6%
same,inhibition,[2]; [17],3.17% and -28.2%
same,inhibition,[2]; [18],-1.75% and -2.85%
same,inhibition,"[2]; single agent, at 5 µM",4.48% and -2.92%
same,inhibition,"[3]; BGB IC20 combo, at 0.005 µM",-0.717% and -27.2%
same,inhibition,"[3]; BGB IC40 combo, at 0.005 µM",-41.6% and -37.1%
same,inhibition,"[3]; BGB IC40 combo, at 0.05 µM",-16% and 7.68%
same,inhibition,[3]; at 0.5 µM,-18.8% (inactive) and -23.4% (inactive)
same,inhibition,"[3]; cisplatin combo, at 0.05 µM",-20.6% and 3.05%
same,inhibition,"[3]; cisplatin combo, at 0.5 µM",-33.8% and -35%
same,inhibition,"[3]; cisplatin combo, at 5 µM",-37.9% and -23%
same,inhibition,"[3]; measured here: 5 uM single agent, at 5 µM",-7.59% and -16.8%
same,inhibition,[4]; at 0.5 µM,-6.14% (inactive) and -24.9% (inactive)
same,inhibition,[4]; [16],-4.43% and -39.3%
same,inhibition,[4]; [19],15.7% and -27.4%
same,inhibition,[4]; [20],-45.3% and 33.7%
same,inhibition,[5]; at 0.5 µM,-6.38% (inactive) and -12% (inactive)
same,inhibition,"[5]; measured here: with BGB IC20, at 0.5 µM",-9.67% and -6.58%
same,inhibition,"[5]; measured here: with BGB IC20, at 5 µM",-16.5% and 39.7%
same,inhibition,"[5]; measured here: with cisplatin IC20, at 0.5 µM",-16.9% and -17.5%
same,inhibition,"[5]; measured here: with cisplatin IC20, at 5 µM",-4.96% and 37.1%
same,inhibition,"[5]; single agent, at 5 µM",0.402% and 2.14%
same,inhibition,[6]; at 0.5 µM,-42.1% (inactive) and -78.1% (inactive)
same,inhibition,"[6]; measured here: combination with BGB at IC20, at 0.5 µM",-11% and -84.3%
same,inhibition,"[6]; measured here: combination with cisplatin at IC20, at 0.5 µM",-47% and -80.1%
same,inhibition,[7]; at 0.5 µM,-7.76% (inactive) and -11.7% (inactive)
same,inhibition,"[7]; measured here: combo with BGB at IC20, at 0.5 µM",-11.6% and -15%
same,inhibition,"[7]; measured here: combo with cisplatin at IC20, at 0.5 µM",-8.41% and -15%
same,inhibition,[8]; at 0.5 µM,-8.32% (inactive) and -3.86% (inactive)
same,inhibition,"[8]; measured here: inhibition with BGB combination, at 0.05 µM",-23.9% and -19.8%
same,inhibition,"[8]; measured here: inhibition with cisplatin combination, at 0.05 µM",-10.7% and -18.7%
same,inhibition,[9]; at 0.5 µM,-9.05% (inactive) and -20.7% (inactive)
same,inhibition,[9]; [19],-22% and -6.47%
same,inhibition,[9]; [20],-14.2% and 13.9%
same,inhibition,[10]; at 0.5 µM,-12.3% (inactive) and -16% (inactive)
same,inhibition,"[10]; measured here: BGB combination, at 0.5 µM",-20.8% and -8.47%
same,inhibition,"[10]; measured here: BGB combination, at 5 µM",-14.9% and -12.9%
same,inhibition,"[10]; measured here: cisplatin combination, at 0.5 µM",-6.74% and -30.9%
same,inhibition,"[10]; measured here: cisplatin combination, at 5 µM",-0.941% and -3.8%
same,inhibition,"[11]; BGB combination, concentration series, at 5 µM",6.4% and 33.8%
same,inhibition,[11]; at 0.5 µM,-7.63% (inactive) and -13.8% (inactive)
same,inhibition,"[11]; cisplatin combination, concentration series, at 5 µM",26% and 52.3%
same,inhibition,[12],8.76% (inactive) and -0.16% (inactive)
same,inhibition,[12]; measured here: combo with BGB IC20,10.6% and 7.19%
same,inhibition,[12]; measured here: combo with cisplatin IC20,16.8% and 11.7%
same,inhibition,[13]; at 0.5 µM,-6.87% (inactive) and -6.41% (inactive)
same,inhibition,"[13]; cisplatin combination, at 0.5 µM",-5.88% and 9.41%
same,inhibition,"[13]; cisplatin combination, at 5 µM",5.88% and 9.57%
same,inhibition,"[13]; measured here: BGB IC40 combination 0.05 uM, at 0.05 µM",-2.71% and -30.8%
same,inhibition,"[13]; single agent, at 5 µM",3.58% and 5.96%
same,inhibition,[14]; at 0.5 µM,-14.6% (inactive) and -4.43% (inactive)
same,inhibition,"[14]; cisplatin combo, at 5 µM",-8.38% and 43.4%
same,inhibition,"[14]; measured here: BGB IC40 combination, at 0.05 µM",-7.86% and -8.38%
same,inhibition,[14]; [19],-0.38% and 8.6%
same,inhibition,"[14]; single agent, at 5 µM",-15.8% and 24%
same,inhibition,[15]; at 0.5 µM,-8.18% (inactive) and -0.65% (inactive)
same,inhibition,[15]; [17],-10.3% and -18.8%
same,inhibition,[15]; [18],-7.12% and 6.96%
same,inhibition,"[15]; single agent, at 0.05 µM",-17.3% and -29.7%
same,inhibition,"[15]; single agent, at 5 µM",-21.8% and -15.7%
